In PubChem BioAssay (NCATS):
Values without a mark were called inactive. Records with an inconclusive call do not appear. Calls of active or inactive are those of the source. Unless noted, calls come from the whole dose curve; as a rule, active = well fitted curve in either direction with a large enough effect (not every such curve was filed as active); inconclusive = small, poorly fitted or top-dose-only effect, or another doubt; inactive = flat fitted curve, though single readings scatter.

Columns and labels:
[1] = biological target: Lysosomal acid glucosylceramidase (Homo sapiens) (UniProt P04062); assay: Glucocerebrosidase-p2 (AID 348; in the data active = potency below about 10 µM; note: potency is the fitted concentration of half-maximal effect); conditions: purified GBA, blue fluorogenic substrate, 40 min
Sequence of Lysosomal acid glucosylceramidase (Homo sapiens) (P04062 whole entry, looked up): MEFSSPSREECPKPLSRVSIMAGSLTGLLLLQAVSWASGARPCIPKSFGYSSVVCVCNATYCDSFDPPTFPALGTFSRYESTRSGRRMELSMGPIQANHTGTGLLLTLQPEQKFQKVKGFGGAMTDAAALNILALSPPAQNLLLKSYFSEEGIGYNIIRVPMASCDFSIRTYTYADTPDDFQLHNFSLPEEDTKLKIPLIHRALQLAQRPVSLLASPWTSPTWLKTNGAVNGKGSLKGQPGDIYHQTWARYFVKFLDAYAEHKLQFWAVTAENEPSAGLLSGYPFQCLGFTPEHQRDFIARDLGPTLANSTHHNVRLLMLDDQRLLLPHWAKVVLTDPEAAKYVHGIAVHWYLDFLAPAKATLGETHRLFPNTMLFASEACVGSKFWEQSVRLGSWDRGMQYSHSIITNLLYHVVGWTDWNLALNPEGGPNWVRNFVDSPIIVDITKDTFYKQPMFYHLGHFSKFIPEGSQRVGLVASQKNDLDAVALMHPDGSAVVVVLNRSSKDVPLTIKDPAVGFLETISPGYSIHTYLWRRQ
Outline: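 Compounds titrated from 0.6 nM upwards against 0.2 nM enzyme in pH 5.9 citric acid/KH2PO4, taurocholate, tween-20; blue fluorogenic substrate 80 uM, 40 min room temperature, stopped and read Ex 365/Em 440 for AC50.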

[2] = AP1 Signaling Pathway (AID 357); conditions: ME-180 AP-1-bla reporter, EGF-induced, beta-lactamase ratio, 5 h; at 7.69 µM (top of the series) unless noted;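 note: ME-180 reporter cells stimulated with EGF at its EC50 level; % is set by controls: 0 for no effect and ±100 for the full control effect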
Outline: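 Cells are seeded overnight, exposed to compound titrations and an EC50 level of EGF for 5 hours at 37 °C, then loaded with CCF4 dye for 2.5 hours. Beta-lactamase activity under the AP-1 element is read as a blue/green ratio.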

[3] = biological target: Cytochrome P450 1A2 (Homo sapiens) (UniProt P05177); assay: p450-cyp1a2 (AID 410; calls by dose curve; note: potency is the fitted concentration of half-maximal effect;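 for activity change, negative = inhibition: -100% = full effect of reference inhibitor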); conditions: recombinant CYP1A2, luciferin-ME demethylation, luminescence; series mostly up to 11.4 µM
Sequence of Cytochrome P450 1A2 (Homo sapiens) (P05177 whole entry, looked up): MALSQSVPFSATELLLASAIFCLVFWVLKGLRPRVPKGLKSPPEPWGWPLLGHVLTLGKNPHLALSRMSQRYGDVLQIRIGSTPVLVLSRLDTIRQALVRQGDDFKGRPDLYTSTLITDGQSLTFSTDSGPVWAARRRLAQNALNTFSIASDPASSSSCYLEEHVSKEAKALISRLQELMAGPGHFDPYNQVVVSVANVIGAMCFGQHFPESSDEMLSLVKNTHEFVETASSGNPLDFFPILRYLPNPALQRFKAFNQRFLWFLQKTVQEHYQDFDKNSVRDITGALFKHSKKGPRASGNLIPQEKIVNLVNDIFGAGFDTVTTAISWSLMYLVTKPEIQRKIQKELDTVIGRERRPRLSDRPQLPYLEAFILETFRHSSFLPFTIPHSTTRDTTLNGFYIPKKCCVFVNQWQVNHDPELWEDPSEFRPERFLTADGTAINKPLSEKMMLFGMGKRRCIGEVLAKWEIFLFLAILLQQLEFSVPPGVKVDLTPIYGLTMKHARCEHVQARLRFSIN
Outline: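 Human CYP1A2 (20nM) demethylated Luciferin-ME at its Km (100uM) in 100mM KPO4. After 10 min compound preincubation, NADPH regeneration ran the reaction 60 min at room temperature. Luciferin was read by luminescence, normalized to 57 uM furafylline.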

[4] = NFAT Signaling Pathway (AID 444); conditions: Jurkat NFAT-bla M1, carbachol, beta-lactamase ratio, 5 h; at 7.69 µM (top of the series) unless noted;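 note: carbachol stimulus at about its EC50 of 1 µM final; % is set by controls: 0 for no effect and ±100 for the full control effect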
Outline: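 Read-out: CCF4 FRET ratio (460 nm/530 nm) after 1 h RT dye loading, used for %activity and AC50 from titration series. Cells: Jurkat NFAT-β-lactamase/M1 line, treated with compound plus 1 uM carbachol for 5 h, 37 °C.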

[5] = Stat Signaling Pathway (AID 446); conditions: ME-180 SIE beta-lactamase reporter, IL-6 stimulated, 5 h; at 7.69 µM (top of the series) unless noted;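 note: ME-180 cervical cancer cells given 40 pM IL-6 alongside compound; SIE-controlled beta-lactamase reporter measured as 460/530 nm FRET emission ratio; % is set by controls: 0 for no effect and ±100 for the full control effect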
Outline: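 Screening format detects activators and inhibitors alike: ME-180 SIE-bla cells stimulated at 40 pM IL-6 for 5 hrs with compound, then dual-emission beta-lactamase read at 405 nm excitation.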

[6] = biological target: Glucocorticoid receptor (Homo sapiens) (UniProt P04150); assay: GR-GFP Redistribution (AID 450;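 active = compounds whose dose series gives a full or clear partial fitted curve of increased nuclear translocation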; note: potency is the fitted concentration of half-maximal effect); conditions: U2OS GR-GFP nuclear translocation, laser cytometry, 2 h
Sequence of Glucocorticoid receptor (Homo sapiens) (P04150 whole entry, looked up, the tested form may be a part): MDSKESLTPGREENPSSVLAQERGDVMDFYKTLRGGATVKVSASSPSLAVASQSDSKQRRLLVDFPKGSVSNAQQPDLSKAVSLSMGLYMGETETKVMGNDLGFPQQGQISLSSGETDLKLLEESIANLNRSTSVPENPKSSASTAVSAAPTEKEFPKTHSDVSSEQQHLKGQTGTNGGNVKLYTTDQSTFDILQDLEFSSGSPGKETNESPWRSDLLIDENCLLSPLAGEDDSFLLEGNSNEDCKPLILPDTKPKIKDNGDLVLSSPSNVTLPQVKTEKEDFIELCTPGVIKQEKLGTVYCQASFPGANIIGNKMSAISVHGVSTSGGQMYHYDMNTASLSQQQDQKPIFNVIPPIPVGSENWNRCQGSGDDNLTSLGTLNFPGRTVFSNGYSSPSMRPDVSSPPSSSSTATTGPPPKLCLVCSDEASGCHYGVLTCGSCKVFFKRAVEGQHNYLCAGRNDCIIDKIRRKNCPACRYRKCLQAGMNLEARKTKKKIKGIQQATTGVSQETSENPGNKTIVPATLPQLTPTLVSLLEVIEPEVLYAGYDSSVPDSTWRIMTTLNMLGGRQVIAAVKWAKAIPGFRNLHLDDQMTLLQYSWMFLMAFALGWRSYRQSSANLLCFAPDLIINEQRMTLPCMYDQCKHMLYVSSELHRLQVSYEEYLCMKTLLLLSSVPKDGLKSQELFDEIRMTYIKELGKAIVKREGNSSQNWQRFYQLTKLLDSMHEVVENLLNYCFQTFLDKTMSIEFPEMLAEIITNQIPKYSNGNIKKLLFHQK

[7] = biological target: Glucocorticoid receptor (Homo sapiens) (UniProt P04150); assay: GR-EFC Redistribution (AID 451; calls by dose curve; note: potency is the fitted concentration of half-maximal effect); conditions: CHO-K1 GR-EFC translocation, beta-gal luminescence, 2 h
Outline: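 Translocation of GR-ED fusion to nuclear EA restores b-gal, read by luminescence after 1 h room-temperature detection. Engineered CHO-K1 biosensor cells, 1,000/well, exposed 2 h at 37 C to titrations up to 46 uM final.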

[8] = biological target: Mitogen-activated protein kinase 10 (Mus musculus) (UniProt Q61831); assay: JNK3 AlphaScreen Assay (AID 530); conditions: JNK3 lysate, c-Jun phosphorylation; series mostly up to 11.4 µM;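 note: kinase came from lysate of stimulated human HepG2 cells; signal reports phosphorylation of biotinylated GST-cJun 1-79 at Ser73 with 10 µM ATP; % is set by controls: 0 for no effect and ±100 for the full control effect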
Outline: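 Room-temperature AlphaScreen kinase assay; pre-activated HepG2 lysate as JNK3 source, biotin-GST-cJun(1-79) substrate, 10 uM ATP, compound 15 min preincubation.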

[9] = biological target: 3',5'-cyclic-AMP phosphodiesterase 4B (Homo sapiens) (UniProt Q07343); assay: qHTS Assay for Inhibitors of PDE-IV (AID 607; active = well fitted activation curve with a large enough effect in the main read-out, with a control signal flat, not every such curve was filed as active; note: % of control where 0% means no effect); conditions: HEK293 ACTOne CNG channel cells, membrane potential fluorescence; series mostly up to 22.9 µM
Sequence of 3',5'-cyclic-AMP phosphodiesterase 4B (Homo sapiens) (Q07343 whole entry, looked up): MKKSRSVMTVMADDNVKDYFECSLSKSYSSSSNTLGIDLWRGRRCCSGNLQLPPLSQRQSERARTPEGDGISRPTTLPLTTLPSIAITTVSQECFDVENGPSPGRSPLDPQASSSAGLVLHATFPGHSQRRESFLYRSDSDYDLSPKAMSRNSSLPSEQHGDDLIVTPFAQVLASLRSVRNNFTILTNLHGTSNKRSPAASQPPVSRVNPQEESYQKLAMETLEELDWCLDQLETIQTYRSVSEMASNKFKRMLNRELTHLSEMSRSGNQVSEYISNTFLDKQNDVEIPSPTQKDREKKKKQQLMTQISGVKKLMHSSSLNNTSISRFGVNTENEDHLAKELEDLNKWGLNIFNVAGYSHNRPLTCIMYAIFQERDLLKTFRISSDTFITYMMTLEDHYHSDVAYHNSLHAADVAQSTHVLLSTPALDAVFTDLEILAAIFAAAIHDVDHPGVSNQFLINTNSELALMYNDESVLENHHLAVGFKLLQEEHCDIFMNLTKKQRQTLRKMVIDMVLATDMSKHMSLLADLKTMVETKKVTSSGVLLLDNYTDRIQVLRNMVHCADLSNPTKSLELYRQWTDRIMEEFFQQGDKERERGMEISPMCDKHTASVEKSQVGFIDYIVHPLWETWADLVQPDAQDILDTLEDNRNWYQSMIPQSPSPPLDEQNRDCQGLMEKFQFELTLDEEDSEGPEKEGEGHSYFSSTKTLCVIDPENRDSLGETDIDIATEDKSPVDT
Outline: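 The readout is membrane depolarisation from a cAMP-sensing CNG channel, detected with a potential dye at ex 535/em 590. Cells were HEK293-derived (endogenous PDE-IV) at 1000 cells/well, titrated up to 22.9 uM final.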

[10] = biological target: Cytochrome P450 3A4 (Homo sapiens) (UniProt P08684); assay: qHTS Assay for Activators of Cytochrome P450 3A4 (AID 885; active = well fitted curve in the direction sought with a large enough effect; an effect the other way counts as inactive or inconclusive; note: nearly all actives have a fitted effect of over 65% in size); conditions: recombinant CYP3A4, Luciferin-PPXE luminescence, 60 min; series mostly up to 11.4 µM
Sequence of Cytochrome P450 3A4 (Homo sapiens) (P08684 whole entry, looked up): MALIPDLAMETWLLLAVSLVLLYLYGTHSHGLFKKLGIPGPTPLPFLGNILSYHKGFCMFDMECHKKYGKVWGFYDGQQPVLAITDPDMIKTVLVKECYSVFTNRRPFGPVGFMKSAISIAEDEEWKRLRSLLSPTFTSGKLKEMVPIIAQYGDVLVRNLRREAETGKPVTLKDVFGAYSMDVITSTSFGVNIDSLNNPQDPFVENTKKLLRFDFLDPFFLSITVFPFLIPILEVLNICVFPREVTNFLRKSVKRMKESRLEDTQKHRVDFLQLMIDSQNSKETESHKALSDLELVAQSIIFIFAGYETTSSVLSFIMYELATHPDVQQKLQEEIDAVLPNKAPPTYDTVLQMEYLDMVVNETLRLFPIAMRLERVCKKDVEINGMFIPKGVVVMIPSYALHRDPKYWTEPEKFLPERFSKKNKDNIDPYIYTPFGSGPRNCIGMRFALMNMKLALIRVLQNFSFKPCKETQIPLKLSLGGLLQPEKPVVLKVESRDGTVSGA
Outline: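 Steps: enzyme/substrate mix dispensed; compound added, 10 min RT; NADPH regeneration solution added, 60 min RT; luciferin detection buffer stops reaction; 20 min later luminescence measured.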

[11] = biological target: Cytochrome P450 2D6 (Homo sapiens) (UniProt P10635); assay: qHTS Assay for Inhibitors and Substrates of Cytochrome P450 2D6 (AID 891; active = well fitted curve in the direction sought with a large enough effect; an effect the other way counts as inactive or inconclusive; note: nearly all actives have a fitted effect of over 60% in size; note: potency is the fitted concentration of half-maximal effect); conditions: recombinant CYP2D6, luciferin-ME EGE luminescence; series mostly up to 11.4 µM
Sequence of Cytochrome P450 2D6 (Homo sapiens) (P10635 whole entry, looked up): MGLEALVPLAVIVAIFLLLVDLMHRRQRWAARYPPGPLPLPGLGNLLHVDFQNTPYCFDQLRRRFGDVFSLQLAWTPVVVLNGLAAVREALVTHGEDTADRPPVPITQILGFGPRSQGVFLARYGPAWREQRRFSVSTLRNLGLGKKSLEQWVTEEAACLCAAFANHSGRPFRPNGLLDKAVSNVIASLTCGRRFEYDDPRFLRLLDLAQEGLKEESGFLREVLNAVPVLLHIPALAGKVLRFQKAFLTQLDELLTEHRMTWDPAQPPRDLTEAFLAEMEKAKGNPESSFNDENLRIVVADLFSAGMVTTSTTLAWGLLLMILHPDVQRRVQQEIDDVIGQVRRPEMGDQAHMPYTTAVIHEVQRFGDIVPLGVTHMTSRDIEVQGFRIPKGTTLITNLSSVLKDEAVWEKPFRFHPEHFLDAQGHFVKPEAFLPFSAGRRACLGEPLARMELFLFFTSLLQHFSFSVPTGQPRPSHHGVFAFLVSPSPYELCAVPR
Outline: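 Human CYP2D6 (5 nM) with 30 uM Luciferin-ME EGE (at Km) in 100 mM KPO4, compound preincubated 10 min, then NADPH regeneration system for 60 min at room temperature. Luciferin read by luminescence; normalized to 1.43 uM quinidine.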

[12] = biological target: Cytochrome P450 2C19 (Homo sapiens) (UniProt P33261); assay: qHTS Assay for Inhibitors and Substrates of Cytochrome P450 2C19 (AID 899; active = well fitted curve in the direction sought with a large enough effect; an effect the other way counts as inactive or inconclusive; note: nearly all actives have a fitted effect of over 60% in size; note: potency is the fitted concentration of half-maximal effect); conditions: recombinant CYP2C19, luciferin-H EGE luminescence; series mostly up to 11.4 µM
Sequence of Cytochrome P450 2C19 (Homo sapiens) (P33261 whole entry, looked up): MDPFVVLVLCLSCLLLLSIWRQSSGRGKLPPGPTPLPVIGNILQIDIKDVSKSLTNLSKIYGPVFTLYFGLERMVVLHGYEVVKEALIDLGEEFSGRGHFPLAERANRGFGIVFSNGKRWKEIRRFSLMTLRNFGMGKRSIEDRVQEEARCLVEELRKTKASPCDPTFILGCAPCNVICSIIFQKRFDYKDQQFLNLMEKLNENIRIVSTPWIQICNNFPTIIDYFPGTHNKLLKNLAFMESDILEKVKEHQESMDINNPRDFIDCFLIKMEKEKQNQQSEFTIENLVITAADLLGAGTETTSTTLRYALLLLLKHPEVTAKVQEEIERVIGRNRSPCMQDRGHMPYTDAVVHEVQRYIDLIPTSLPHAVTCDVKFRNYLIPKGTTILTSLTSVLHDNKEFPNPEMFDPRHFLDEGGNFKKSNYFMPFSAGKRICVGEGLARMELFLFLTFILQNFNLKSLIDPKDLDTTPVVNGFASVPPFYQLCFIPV
Outline: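 Luminescence readout of luciferin formed from 10uM Luciferin-H EGE (KM level) by 5 nM CYP2C19 in 50mM KPO4. 60 min NADPH-driven reaction at 37C after 10 min compound preincubation; data scaled to 57uM ketoconazole inhibition.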

| Structure (SMILES) | Potency [1] [µM] | activity change, negative = inhibition [2] [%] | Potency [3] | activity change, negative = inhibition [4] [%] | activity, negative = inhibition [5] [%] | Potency [6] [µM] | Potency [7] [µM] | Potency [8] | Potency [9] | Potency [10] | activity change, negative = inhibition [3] | Potency [11] | Potency [12] |
| --- | --- | --- | --- | --- | --- | --- | --- | --- | --- | --- | --- | --- | --- |
| O=C(O)c1cc(-c2ccncc2)nc2ccccc12 | > 11.4 | 3.07 | inactive | -5.13 | -5.62 | > 46 | > 9.22 | inactive | inactive | inactive |  |  |  |
| Cc1cnc2cc(Cl)ccc2c1SCC(=O)O | > 11.4 | -8.88 |  | -0.25 | -11.6 | > 46 | > 9.22 | inactive | inactive | inactive | -2.3% [at 2.29 µM] |  |  |
| O=S1(=O)[C@H]([C@H]2CC3c4ccccc4C2c2ccccc23)[C@@H](N2CCCCC2)[C@@H]1c1ccccc1 | > 11.4 | 28.4 |  | -27.2 | 10.9 | > 46 | > 9.22 | inactive | inactive | inactive | 1.6% [at 2.29 µM] | 3.16 µM (active) | 2.51 µM (active) |
| NC(N)=N/N=C(/c1ccccc1)c1ccc(O)cc1O | > 11.4 | -6.42 | 3.16 µM (active) | 5.67 | 6.43 | > 46 | > 9.22 | inactive | inactive | inactive |  | 1.26 µM (active) |  |
| Cc1ccc2nc(CC(=O)c3ccc4ccccc4c3)c(=O)[nH]c2c1 | > 11.4 | 6.36 | 2 µM (active) | -17.8 | 12.1 | > 46 | > 9.22 | inactive | inactive | inactive |  |  |  |
| NCCSCc1ccccc1Cl | > 11.4 | 1.67 | 3.16 µM (active) | -5.94 | 2.36 | > 46 | > 9.22 | inactive | inactive | inactive |  | 3.16 µM (active) |  |
| Br/C(=N\Nc1nn[nH]n1)c1ccncc1 | > 11.4 | 9.43 | inactive | 24.2 | 1.9 | > 46 | > 9.22 | inactive | inactive | inactive |  | inactive |  |
| Cc1ccc(-c2nnc(-c3ccc4ccccc4c3)o2)cc1 | > 11.4 | 13.5 | 0.631 µM (active) | -21 | 14.3 | > 46 | > 9.22 | inactive | inactive | inactive |  |  |  |
| Cc1cc(O)c(C(C)C)cc1NC(=O)Nc1cccc2ccccc12 | > 11.4 | -27.4 | 0.794 µM (active) | -15.2 | -19 | > 46 | > 9.22 | inactive | inactive | inactive |  |  | 0.0501 µM (active) |
| CN(C)C[C@H]1CCC[C@@H](CN(C)C)C1=O | > 11.4 | 5.24 | inactive | -4.78 | 3.25 | > 46 | > 9.22 | inactive | inactive | inactive |  |  |  |
| CC1=NN(C(=O)c2ccncc2)C(=O)[C@@H]1N=Nc1ccc2ccccc2c1 | > 11.4 | -15.6 | 0.158 µM (active) | 11.9 | -4.73 | > 46 | > 9.22 | inactive | inactive | inactive |  |  |  |
| N/C(CC(=O)Nc1cc(C(F)(F)F)ccc1Cl)=N\O | > 11.4 | -3.52 | 1.58 µM (active) | 11.5 | -1.63 | > 46 | > 9.22 | inactive | inactive | inactive |  |  | inactive |
| C(/C=C\c1ccccc1)=Nc1ccc2c(c1)Cc1ccccc1-2 | > 11.4 | -2.87 | 0.398 µM (active) | -3.9 | 7.01 | > 46 | > 9.22 | inactive | inactive | inactive |  |  | 3.98 µM (active) |
| Cc1c(N2CCCC2)cc2c(c1NC(=O)c1ccccc1Cl)C(C)(C)CC2(C)C | > 11.4 | -3.93 |  | -10.2 | -9.5 | > 46 | > 9.22 | inactive | inactive | inactive | -13.1% [at 2.29 µM] |  | 0.794 µM (active) |
